This excerpt belongs to a sample that is enriched for hits.
HIV RNase H inh-1 – HIV-1 RT RNase H inhibitors, primary screen, biochemical, fluorescence. Gag-Pol polyprotein (Human immunodeficiency virus type 1 group M subtype B (isolate …. inhibition, % at 10 µM. 65,000 compounds, 1.9% hits. RT-RNase H RNA/DNA duplex cleavage; in the data active = inhibition above about 50%
HIV RNase H inh-2 – HIV-1 RT RNase H inhibitors, retest, confirmation, biochemical. shares compounds with HIV RNase H inh-1. Recombinant RT RNase H, fluorescent RNA/DNA duplex cleavage. inhibition, % at 10 µM. 1,000 compounds, 39% hits. AID 651, 2007; in the data active = inhibition above about 48%
Numbers stand for hits; 0 = inactive.

SMILES	HIV RNase H inh-1	others
Cc1cc(NC(=O)CCC2CCCC2)no1	0
O=C(c1cccs1)N(Cc1ccccn1)Cc1ccco1	0
O=C(COc1ccc(Br)cc1)Nc1ccc(-c2nnc(-c3ccco3)o2)cc1	67	HIV RNase H inh-2=72
COc1ccc(C(=O)Nc2ccccc2C(=O)NCc2ccco2)cc1OC	0
CCC1Oc2ccc(C)cc2N(Cc2cccc(C)c2)C1=O (stereo unspecified)	0
COc1ccc(F)cc1S(=O)(=O)Nc1ccc(C)cc1	0
COC(=O)c1cccnc1-n1c(=O)c2cccnc2n(Cc2cccc(OC)c2)c1=O	0
CCOC(=O)c1c(N)sc(C(=O)N(C)C)c1C	0
Cc1cccc(OCC2=NS(=O)(=O)c3ccccc3N2)c1	0
CCOC(=O)c1[nH]c2ccc(OC)cc2c1NC(=O)CCN1CCCC(C)C1 (stereo unspecified)	0
COc1ccc(OC)c2[nH]c(=O)c(CCNC(=O)c3ccc(Br)o3)cc12	0
Cc1cc(NC(=O)CSc2nc(C3CC3)nc3sc4c(c23)CCC(C)C4)no1 (stereo unspecified)	70	HIV RNase H inh-2=97
CCOC(=O)N1CCN(C(=O)c2ccc(Cn3c(=S)[nH]c4cc5c(cc4c3=O)OCO5)cc2)CC1	0
Cc1[nH]nc2c1C(c1cccc(O)c1)C1=C(CC(C)(C)CC1=O)N2 (stereo unspecified)	0
CC(=O)Nc1c(C(=O)c2ccc(F)cc2)oc2ccccc12	0
O=C(NCc1ccco1)c1csc2c1CCCCC2	0
O=C(Nc1ccncc1)c1c(O)c2ccccc2n(Cc2ccccc2)c1=O	0
CN1Cc2sc(N)c(C#N)c2CC1(C)C	0
Cn1nnnc1P(=O)(c1ccccc1)c1ccccc1	0
C1=C(c2ccc(-c3ccccc3)cc2)Nc2ncnn2C1c1ccco1 (stereo unspecified)	90	HIV RNase H inh-2=52
CC1CCN(c2nc3ccc(C(=O)O)cc3s2)CC1	0
CCC(C)C(=O)Nc1cc(C(=O)OC)cc(C(=O)OC)c1 (stereo unspecified)	0
CC(C)CC(OC(=O)c1ccco1)C(=O)NC1CCCCC1 (stereo unspecified)	0
O=C(NCc1ccc2c(c1)OCO2)c1c(O)c2cccc3c2n(c1=O)CCC3	72.4	HIV RNase H inh-2=0
Cc1cc(NC(=O)CSc2nc(C3CCCCC3)nc3ccccc23)no1	0
